Reference: paper PMC7826789 (International Journal of Molecular Sciences, 2021)

Tests used:
Details in all cases: Compound Concentration (nM):1000
PLK3 = system: PLK3
PLK4 = system: PLK4
PRKCD = system: PRKCD
PRKCE = system: PRKCE
PRKCH = system: PRKCH
PRKCI = system: PRKCI
PRKCQ = system: PRKCQ
PRKD1 = system: PRKD1
PRKD2 = system: PRKD2
PRKD3 = system: PRKD3
PRKG1 = system: PRKG1
PRKG2 = system: PRKG2
PRKR = system: T1, PRKR
T1 construct: gene EIF2AK2

PRKX = system: PRKX
PRP4 = system: T2, PRP4
T2 construct: gene PRPF4B

PYK2 = system: T3, PYK2
T3 construct: gene PTK2B

QSK = system: T4, QSK
T4 construct: gene KIAA0999

RAF1 = system: RAF1
RET(M918T) = system: RET(M918T)
RET(V804L) = system: RET(V804L)
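Also: KINOMEscan scanMAX binding as percent activity remaining versus control; lower means stronger binding.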

SMILES | Percent Control (PLK3) [%] | Percent Control (PLK4) [%] | Percent Control (PRKCD) [%] | Percent Control (PRKCE) [%] | Percent Control (PRKCH) [%] | Percent Control (PRKCI) [%] | Percent Control (PRKCQ) [%] | Percent Control (PRKD1) [%] | Percent Control (PRKD2) [%] | Percent Control (PRKD3) [%] | Percent Control (PRKG1) [%] | Percent Control (PRKG2) [%] | Percent Control (PRKR) [%] | Percent Control (PRKX) [%] | Percent Control (PRP4) [%] | Percent Control (PYK2) [%] | Percent Control (QSK) [%] | Percent Control (RAF1) [%] | Percent Control (RET(M918T)) [%] | Percent Control (RET(V804L)) [%]
COc1ccc2cc(-c3c(-c4ccncc4)nc(-c4ccc(S(C)(=O)=O)cc4C)n3C)ccc2c1 [SB-633825] | 67 | 85 | 91 | 90 | 100 | 68 | 59 | 84 | 100 | 29 | 100 | 83 | 100 | 95 | 68 | 57 | 79 | 74 | 72 | 94
COc1cc(C)c(N(C)C(=O)CN(C)C)cc1Nc1nc(Nc2cccc(F)c2C(N)=O)c2cc[nH]c2n1 [GSK2219385] | 94 | 84 | 100 | 100 | 100 | 82 | 92 | 100 | 89 | 88 | 92 | 82 | 100 | 95 | 100 | 81 | 100 | 100 | 100 | 100
COc1cc2ncn(-c3cc(O[C@H](C)c4ccccc4Cl)c(C(N)=O)s3)c2cc1OC [GSK237701A] | 2 | 30 | 100 | 91 | 100 | 78 | 100 | 100 | 100 | 49 | 100 | 92 | 82 | 97 | 61 | 62 | 97 | 73 | 51 | 56
Cl.c1ccc(Cc2nc3ccc(Nc4ncnc5ccccc45)cc3[nH]2)cc1 [GR269666A] | 100 | 100 | 100 | 78 | 100 | 100 | 88 | 100 | 100 | 100 | 100 | 100 | 84 | 100 | 100 | 100 | 100 | 100 | 100 | 100
CCS(=O)(=O)c1ccc(OC)c(Nc2ncc(-c3cccc(OC)c3)o2)c1 [GW580509X] | 94 | 50 | 100 | 62 | 100 | 100 | 100 | 100 | 100 | 100 | 100 | 100 | 85 | 100 | 82 | 100 | 100 | 100 | 50 | 78
NS(=O)(=O)c1ccc(N/N=C2\C(=O)Nc3ccc(Cl)cc32)cc1 [GW280670X] | 95 | 89 | 99 | 100 | 100 | 100 | 100 | 100 | 100 | 100 | 85 | 100 | 86 | 100 | 100 | 100 | 100 | 100 | 100 | 100
CC1=C(C(=O)Nc2ccc3[nH]ncc3c2)C(c2ccc(Cl)c(Cl)c2)CC(=O)N1 (centres unmarked) [GSK299115A] | 84 | 87 | 100 | 94 | 100 | 91 | 95 | 100 | 85 | 47 | 45 | 67 | 79 | 25 | 74 | 79 | 92 | 100 | 74 | 75
CCn1c(-c2nonc2N)nc2c(C#CC(C)(C)O)nc(OCCNC)cc21.Cl [GSK949675] | 100 | 90 | 40 | 0 | 15 | 61 | 3.3 | 95 | 100 | 88 | 34 | 0.5 | 94 | 7.9 | 90 | 100 | 99 | 100 | 73 | 88
NS(=O)(=O)c1ccc(N/N=C2\C(=O)Nc3ccc(C(=O)NCc4ccncc4)cc32)cc1 [GW300657X] | 83 | 39 | 100 | 97 | 96 | 80 | 100 | 100 | 94 | 85 | 100 | 94 | 65 | 94 | 81 | 58 | 100 | 100 | 80 | 74
CN(C)CCNC(=O)Nc1ccc(N(C)c2ccnc(Nc3ccc(CS(C)(=O)=O)cc3)n2)cc1.Cl [GW830900A] | 90 | 24 | 100 | 100 | 100 | 85 | 100 | 100 | 100 | 100 | 100 | 95 | 100 | 90 | 100 | 57 | 87 | 100 | 79 | 88
